According to PubChem BioAssay:
A number with no mark means an inactive call. For some assays here: Entries with a potency or affinity are not part of this list. Calls of active or inactive are those of the source. Unless noted, no rule for the calls is given here.

What was measured:
[1] = antimalarial activity against Dd2 strain (AID 2302;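 active = growth inhibition above 50% at the single 2 µM test dose, taken to imply half-maximal potency below 2 µM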;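 also: 0% = DMSO untreated growth and 100% = chloroquine plus artemisinin killed control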); conditions: P. falciparum Dd2 in RBCs, LDH growth readout, 72 h; at 2 µM; hits give high values
[2] = human hepatoma cell viability loss – ATP luminescence, cytotoxicity control for P. falciparum antimalarial project, primary screen (AID 2303;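 active = inhibition above 50%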;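 also: 0% = DMSO wells and 100% = digitonin-killed cells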); conditions: HepG2 viability, 24-48 h, at 10 µM, hits give high values
[3] = target: L-lactate dehydrogenase (Plasmodium falciparum (isolate CDC / Honduras)) (UniProt Q27743); test: PfLDH activity inhibition – cell lysate, 3D7 strain, counter-screen for P. falciparum growth inhibition project (AID 2304);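 also: 0% = vehicle and 100% = reference inhibitor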; conditions: P. falciparum 3D7 crude extract, LDH APAD/NBT absorbance; at 2 µM; hits give high values
Sequence of L-lactate dehydrogenase (Plasmodium falciparum (isolate CDC / Honduras)) (Q27743 whole entry, looked up): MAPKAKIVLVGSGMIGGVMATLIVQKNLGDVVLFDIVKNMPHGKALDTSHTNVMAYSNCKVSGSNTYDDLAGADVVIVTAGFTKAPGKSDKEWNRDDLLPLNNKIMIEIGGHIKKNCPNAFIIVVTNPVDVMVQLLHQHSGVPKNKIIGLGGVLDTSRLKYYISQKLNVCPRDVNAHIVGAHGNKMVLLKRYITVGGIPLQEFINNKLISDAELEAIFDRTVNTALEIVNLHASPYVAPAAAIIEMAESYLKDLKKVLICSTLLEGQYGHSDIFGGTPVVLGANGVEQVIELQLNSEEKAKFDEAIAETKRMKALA

[4] = inhibition of 3D7 malaria parasite growth – strain 3D7 (AID 2306);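 also: 0% = DMSO wells and 100% = chloroquine plus artemisinin control wells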; conditions: P. falciparum 3D7 erythrocytic growth, LDH absorbance, 72 h; at 2 µM; hits give high values
[5] = target: Calcium-dependent protein kinase 1 (Plasmodium falciparum (isolate 3D7)) (UniProt P62344); test: PfCDPK1 kinase inhibitors, biochemical, TCAMS library (AID 1159585; cut-off not given, nearly all actives have IC50 up to about 0.98 µM;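 also: inhibitors leave more ATP so luminescence rises with inhibition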); conditions: recombinant PfCDPK1, Kinase-Glo ATP depletion luminescence
Sequence of Calcium-dependent protein kinase 1 (Plasmodium falciparum (isolate 3D7)) (P62344 whole entry, looked up): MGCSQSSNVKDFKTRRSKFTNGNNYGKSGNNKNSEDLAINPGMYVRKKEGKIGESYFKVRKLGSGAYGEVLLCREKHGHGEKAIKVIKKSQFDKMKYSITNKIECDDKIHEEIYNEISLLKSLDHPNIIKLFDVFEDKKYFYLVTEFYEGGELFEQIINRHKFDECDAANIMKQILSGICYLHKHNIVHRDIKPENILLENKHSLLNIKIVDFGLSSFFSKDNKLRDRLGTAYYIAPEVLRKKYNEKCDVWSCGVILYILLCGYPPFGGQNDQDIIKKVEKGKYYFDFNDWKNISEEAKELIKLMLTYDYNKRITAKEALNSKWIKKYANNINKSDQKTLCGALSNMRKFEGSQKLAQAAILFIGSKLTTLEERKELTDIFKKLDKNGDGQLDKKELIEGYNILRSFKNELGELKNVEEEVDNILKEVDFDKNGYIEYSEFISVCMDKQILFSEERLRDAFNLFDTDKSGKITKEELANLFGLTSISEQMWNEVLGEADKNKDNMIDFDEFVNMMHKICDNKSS

[6] = target: Plasmodium falciparum protein kinase 6 (PK6, PF3D7_1337100) (UniProt Q8IDW1); test: PfPK6 kinase inhibitors, biochemical, TCAMS library (AID 1159586); conditions: recombinant PfPK6, Kinase-Glo ATP depletion luminescence
Sequence of Plasmodium falciparum protein kinase 6 (PK6, PF3D7_1337100) (Q8IDW1 1-305): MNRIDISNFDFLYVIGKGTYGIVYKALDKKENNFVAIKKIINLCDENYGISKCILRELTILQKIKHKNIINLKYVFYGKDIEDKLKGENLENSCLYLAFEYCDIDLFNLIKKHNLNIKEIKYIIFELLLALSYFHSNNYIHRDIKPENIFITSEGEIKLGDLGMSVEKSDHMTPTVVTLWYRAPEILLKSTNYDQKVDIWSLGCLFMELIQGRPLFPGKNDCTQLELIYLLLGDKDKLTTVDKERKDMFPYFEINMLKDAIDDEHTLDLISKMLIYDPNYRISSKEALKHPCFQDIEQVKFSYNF

[7] = target: Protein kinase 7 (PK7), Plasmodium falciparum 3D7 (PF3D7_0213400) (UniProt Q7YTF7); test: inhibition of Plasmodium PK7 catalytic activity – biochemical, TCAMS antimalarial set, Kinase-Glo luminescence (AID 1159587); conditions: recombinant PfPK7, Kinase-Glo ATP depletion luminescence
Sequence of Protein kinase 7 (PK7), Plasmodium falciparum 3D7 (PF3D7_0213400) (Q7YTF7 1-343): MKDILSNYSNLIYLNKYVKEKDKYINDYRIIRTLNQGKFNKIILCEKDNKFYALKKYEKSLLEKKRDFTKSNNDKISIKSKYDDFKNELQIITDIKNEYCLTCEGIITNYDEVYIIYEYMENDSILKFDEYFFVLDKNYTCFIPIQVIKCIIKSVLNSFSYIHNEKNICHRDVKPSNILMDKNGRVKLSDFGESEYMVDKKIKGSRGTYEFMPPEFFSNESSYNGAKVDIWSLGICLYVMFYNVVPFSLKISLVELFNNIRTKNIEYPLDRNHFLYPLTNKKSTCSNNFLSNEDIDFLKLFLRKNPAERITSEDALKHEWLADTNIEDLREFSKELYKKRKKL

[8] = target: Calcium-dependent protein kinase 4 (Plasmodium falciparum (isolate 3D7)) (UniProt Q8IBS5); test: PfCDPK4 kinase inhibitors, biochemical, TCAMS library (AID 1159588; cut-off not given, nearly all actives have IC50 up to about 0.91 µM); conditions: recombinant PfCDPK4, Kinase-Glo ATP depletion luminescence
Sequence of Calcium-dependent protein kinase 4 (Plasmodium falciparum (isolate 3D7)) (Q8IBS5 whole entry, looked up): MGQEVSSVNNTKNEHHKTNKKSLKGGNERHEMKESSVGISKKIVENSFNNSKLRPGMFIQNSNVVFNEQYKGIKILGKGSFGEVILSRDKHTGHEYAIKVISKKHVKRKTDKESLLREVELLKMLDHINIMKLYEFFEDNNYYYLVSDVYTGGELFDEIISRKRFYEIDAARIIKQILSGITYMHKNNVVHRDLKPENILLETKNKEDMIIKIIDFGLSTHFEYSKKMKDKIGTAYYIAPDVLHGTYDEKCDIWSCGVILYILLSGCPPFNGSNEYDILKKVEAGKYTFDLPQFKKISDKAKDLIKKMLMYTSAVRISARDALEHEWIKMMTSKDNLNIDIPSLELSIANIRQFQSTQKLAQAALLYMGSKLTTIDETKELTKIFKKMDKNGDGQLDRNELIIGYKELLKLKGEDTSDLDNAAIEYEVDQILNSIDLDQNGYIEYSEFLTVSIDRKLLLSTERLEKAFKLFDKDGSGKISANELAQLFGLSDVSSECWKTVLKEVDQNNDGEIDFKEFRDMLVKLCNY

Row | SMILES | growth inhibition [1] | inhibition [2] | inhibition [3] [%] | growth inhibition [4] | outcome [5] | outcome [6] | outcome [7] | outcome [8]
1 | CC(C)CCNCc1ccc(OCc2cccc(COc3ccc(CNCCC(C)C)cc3I)c2)c(I)c1 | 49% | 99% (active) | 2 | 91% (active) | inactive | inactive | inactive | inactive
2 | Cc1ccc(CNC(=O)[C@H](CCCN)Nc2nc(NCC3CCCCC3)ncc2C)cc1 | 5% | 1% | 3 | 92% (active) | inactive | inactive | inactive | inactive
3 | CC(C)C[C@H](Nc1ccnc(NCC2CCCCC2)n1)C(=O)NCCOc1ccccc1 | 73% (active) | 37% | 3 | 89% (active) | inactive | inactive | inactive | inactive
4 | O=S(=O)(c1cccc(F)c1)c1ccc(Nc2ncnc3cc(Br)sc23)cc1Cl | 11% | 20% | -2 | 86% (active) | inactive | inactive | inactive | inactive
5 | CCCCCCCN(CCCCCCC)CCCC(=O)Nc1ccnc2ccc(OC)cc12 | 98% (active) | 43% | -5 | 100% (active) | inactive | inactive | inactive | inactive
6 | COc1ccc(CCN(C)CCOc2ccc(NC(=O)c3cccc4c(=O)c5cc(SC)ccc5[nH]c34)cc2)cc1OC | 82% (active) | 52% (active) | 0 | 97% (active) | inactive | inactive | inactive | inactive
7 | COc1ccc(CCNCCCCCCNCCc2cccc([N+](=O)[O-])c2)cc1OC | -3% | 13% | -6 | 93% (active) | inactive | inactive | inactive | inactive
8 | O=C(N[C@@H](Cc1ccccc1)[C@H](O)CNC1CCCCC1)c1cc(C2CCCC2)cc(N2CCCC2=O)c1 | 98% (active) | 17% | 0 | 100% (active) | inactive | inactive | inactive | inactive
9 | Cc1nc(-c2ccc(-c3ccc(C(=O)Nc4ccc(I)c(OCC5CCCN5C)c4)cc3)c(C)c2)no1 (stereo not given) | 39% | 100% (active) | -2 | 97% (active) | inactive | inactive | inactive | inactive
10 | O=S(=O)(NCCN1CCCC1)c1ccc(-c2cccc(CNC3Cc4ccccc4C3)c2)s1 | 69% (active) | 57% (active) | 2 | 98% (active) | inactive | inactive | inactive | inactive
